Laboratory results: publication PMC4336329 (PLoS ONE, 2015)
The whole screen tested about 310,000 compounds, of which about 14,000 (4.5%) showed an effect of 50% or more. Effects have a minus sign here. What follows is part of a selection rich in strong results, with near analogues and random picks from the rest.

molecular target: human ether-à-go-go-related gene (hERG) potassium channel (human, UniProt Q12809); test: primary screen, population patch clamp on CHO cells stably expressing hERG; higher = less effect of the substance
Sequence (Q12809 whole entry, looked up): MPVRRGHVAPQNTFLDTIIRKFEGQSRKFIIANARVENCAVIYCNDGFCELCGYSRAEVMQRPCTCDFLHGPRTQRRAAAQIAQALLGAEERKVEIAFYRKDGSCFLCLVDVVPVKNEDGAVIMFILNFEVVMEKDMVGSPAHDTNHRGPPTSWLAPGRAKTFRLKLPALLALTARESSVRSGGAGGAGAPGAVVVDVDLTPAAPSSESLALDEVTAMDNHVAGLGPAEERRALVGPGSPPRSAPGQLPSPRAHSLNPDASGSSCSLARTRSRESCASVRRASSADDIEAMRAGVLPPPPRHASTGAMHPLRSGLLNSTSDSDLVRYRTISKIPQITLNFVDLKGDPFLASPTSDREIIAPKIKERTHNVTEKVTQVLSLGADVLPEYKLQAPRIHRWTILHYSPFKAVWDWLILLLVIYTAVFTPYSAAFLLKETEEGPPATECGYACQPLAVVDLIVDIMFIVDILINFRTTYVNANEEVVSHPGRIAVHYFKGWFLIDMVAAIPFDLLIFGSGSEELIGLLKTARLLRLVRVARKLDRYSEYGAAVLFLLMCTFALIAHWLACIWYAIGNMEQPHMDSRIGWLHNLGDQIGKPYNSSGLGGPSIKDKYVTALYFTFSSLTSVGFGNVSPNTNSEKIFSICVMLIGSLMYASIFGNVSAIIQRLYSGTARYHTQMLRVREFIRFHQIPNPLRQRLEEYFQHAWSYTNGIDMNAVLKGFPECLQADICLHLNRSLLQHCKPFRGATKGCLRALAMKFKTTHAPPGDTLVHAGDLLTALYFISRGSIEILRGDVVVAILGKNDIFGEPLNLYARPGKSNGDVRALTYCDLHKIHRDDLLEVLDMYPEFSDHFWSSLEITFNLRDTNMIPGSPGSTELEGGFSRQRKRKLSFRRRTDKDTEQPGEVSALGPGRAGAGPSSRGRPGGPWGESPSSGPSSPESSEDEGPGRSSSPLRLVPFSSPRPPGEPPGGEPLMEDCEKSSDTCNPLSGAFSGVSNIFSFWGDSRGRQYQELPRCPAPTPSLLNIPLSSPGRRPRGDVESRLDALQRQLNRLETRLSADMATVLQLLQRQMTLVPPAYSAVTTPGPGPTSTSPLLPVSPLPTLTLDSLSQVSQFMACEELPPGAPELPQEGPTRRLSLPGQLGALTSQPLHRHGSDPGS
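Also: peak tail current of the secondary pulse compared with the same well before compound.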

| Compound | hERG current change (%, negative = inhibition) at 10uM |
| --- | --- |
| CCOC(=O)C1(CC2CC2)CCN(Cc2cnc(-c3ccccc3C)nc2)CC1 | -10.4% |
| COc1ccc(C2=NN(C(=O)CN3CCCC3)C(c3ccc(OC)cc3)C2)cc1 (centres unmarked) | -40.7% |
| O=C(O)CCSc1nnc(SCC(=O)NCC(F)(F)F)s1 | 7.55% |
| COc1ccccc1N1CCN(CCN2C(=O)C3CCCN3C2=O)CC1 (centres unmarked) | 12% |
| O=C1CC(C(=O)N2CCCc3ccccc32)CN1c1ccc(F)cc1 (centres unmarked) | -22.2% |
| CCN1CCN(S(=O)(=O)c2ccc(C)c([N+](=O)[O-])c2)CC1 | -0.352% |
| COc1ccc(N2CCN(C(=O)c3ccc(Br)o3)CC2)cc1 | -17% |
| CCOC(=O)N1CCC(NC(=O)CS(=O)(=O)Cc2nc(-c3cccc(OC)c3)oc2C)CC1 | -54.2% |
| C/C(=N\Nc1nc2ccccc2[nH]1)c1ccc(C)o1 | -17.7% |
| Cc1ccc(S(=O)(=O)N(C)c2ccc(C(=O)O)cc2)cc1 | -17.1% |
| O=C(N/N=C/c1ccncc1)c1ccc(COc2cccc3cccnc23)cc1 | -45.6% |
| O=[N+]([O-])c1ccccc1CN1CC=C(c2ccc(F)cc2)CC1 | -12.8% |
| CCC(=O)N1N=C(c2ccccc2)CC1c1ccccc1 (centres unmarked) | 2.71% |
| COc1ccc(C(=O)O)cc1S(=O)(=O)Nc1ccc(C)cc1 | 23.1% |
| COC(=O)[C@H]1C[C@@H]1[C@H](NC(=O)c1cc(C)on1)c1ccccc1 | 10.3% |
| CCOc1ccc(-c2cc(C)[n+](CCc3ccc(OC)c(OC)c3)c(-c3ccc(OCC)cc3)c2)cc1.[O-][Cl+3]([O-])([O-])[O-] | -83.1% |
| O=C(c1ccco1)N1CCN(S(=O)(=O)c2ccc(Cl)cc2)CC1 | 2.47% |
| Fc1ccccc1NC(=S)NC1CCCC1 | 14% |
| CCOc1ccc(C(=O)N(C)C2CCS(=O)(=O)C2)cc1 (centres unmarked) | 18.3% |
| O=C(NCc1ccco1)C1CCN(c2nc3ccccc3n2Cc2ccccc2F)CC1 | -66.2% |
| Cc1cccc(C)c1OCc1cc(C(=O)N2CCCCCCC2)no1 | -0.442% |

| Compound | hERG current change (%, negative = inhibition) at 10uM |
| --- | --- |
| COc1cccc(N2CCN(S(=O)(=O)c3ccc4c(c3)CC(C)N4C(=O)C3CC3)CC2)c1 (centres unmarked) | 17.8% |
| C(=N\N(Cc1ccccc1)c1ccccc1)/c1ccco1 | -11.5% |
| CC(C)CN1CCC(=O)N([C@H](CSc2ccc(Br)cc2)c2ccccc2)CC1 | -63.9% |
| CCc1ccc(Nc2nc(C)cc(C)n2)cc1.Cl | -1.21% |
| CCOC(=O)c1cc(C)n(-c2ccc(OC)c(OC)c2)c1C | -16.5% |
| COc1ccc(CCn2c(=N)c(C(=O)NC3CCCC3)cc3c(=O)n4ccccc4nc32)cc1 | -81.9% |
| CCOc1ccccc1NC(=O)CSc1nnc(-c2ccco2)n1Cc1ccco1 | -63.4% |
| CC(Cc1ccccc1)NC(=O)/C=C/c1ccc(Cl)cc1 (centres unmarked) | -11.7% |
| CCc1ccc2c(COC(=O)C3CSC4(C)CCC(=O)N34)cc(=O)oc2c1 (centres unmarked) | -61.1% |
| CN(C(=O)C(Cl)Cl)C1CC2C=CC1C2 (centres unmarked) | 5.29% |
| COC(=O)c1[nH]c2ccc(C)cc2c1NC(=O)NC1CCCCC1 | 8.55% |
| COc1ccc(S(=O)(=O)N2CCCC2C(=O)NCc2ccccc2Cl)cc1 (centres unmarked) | -12.4% |
| Cc1ccc(C(C)C)c(OCC(=O)N2CCN(Cc3nc4cc([N+](=O)[O-])ccc4n3C)CC2)c1 | -65.8% |
| O=C(CCCn1c(SCC(=O)Nc2ccccc2Cl)nc2ccccc2c1=O)NCC1CCCO1 (centres unmarked) | -48.9% |
| CCCCn1c(N)c(N(CCC(C)C)C(=O)c2cc(Cl)nc3ccccc23)c(=O)[nH]c1=O | 15.2% |
| COc1ccccc1OCc1ccc(C(=O)N2CCCCC2)o1 | 2.22% |
| CC(C)(C)OC(=O)CNC(=O)c1nc[nH]c1C(=O)N1CC[NH2+]CC1.[Cl-] | 4.07% |
| COc1ccccc1OC(=O)c1ccc2nsnc2c1 | 8.28% |
| CCOc1cccc(OCC)c2c(C)[n+](CC3CCCO3)c(C)c1-2.[O-][Cl+3]([O-])([O-])[O-] (centres unmarked) | -36.9% |
| COc1ccc(-c2nc(CN3CCC(C(=O)N4CCOCC4)CC3)c(C)o2)cc1OC | -6.54% |
